# Assay results: the antibiotic and cytotoxicity screens of Wong et al. (2023)
# About 3,300 (8.5%) of roughly 39,000 compounds were called active. Many of the other results were omitted from the sample, so actives are more common in it than they were.
# Test system: HepG2
# Experiment: cytotoxicity call (relative viability < 0.9)
# Details: 10 µM
row,SMILES,cytotoxicity call
1,Cc1ccc(S(=O)(=O)Nc2ccc3c(c2)CC(=O)N([C@H](C)CO)C[C@H](C)[C@H](CN(C)S(=O)(=O)c2cccs2)O3)cc1,inactive
2,C[C@H](CO)N1C[C@H](C)[C@H](CN(C)Cc2ccc3c(c2)OCO3)OCCCC[C@H](C)Oc2ccc(NS(=O)(=O)c3ccccc3)cc2C1=O,inactive
3,C[C@H](CO)N1C[C@H](C)[C@@H](CN(C)S(C)(=O)=O)OCCCC[C@H](C)Oc2ccc(NS(C)(=O)=O)cc2C1=O,inactive
4,COc1ccc(S(=O)(=O)Nc2ccc3c(c2)C(=O)N([C@@H](C)CO)C[C@H](C)[C@@H](CN(C)Cc2ccc(C(F)(F)F)cc2)OCCCC[C@H](C)O3)cc1,inactive
5,COc1cc2nc(N3CCN(C(=O)C4CCCO4)CC3)nc(N)c2cc1OC.Cl (centres undefined),active
6,CC1(C)SC2C(NC(=O)C(N)c3ccccc3)C(=O)N2C1C(=O)[O-].[Na+] (centres undefined),inactive
7,C[C@@H]1CCCCO[C@H](CN(C)Cc2ccc3c(c2)OCO3)[C@H](C)CN([C@H](C)CO)C(=O)c2cc(NC(=O)Nc3ccc(F)cc3)ccc2O1,inactive
8,CC(C)CC#Cc1ccc2c(c1)O[C@@H](CN(C)CC1CCOCC1)[C@@H](C)CN([C@H](C)CO)S2(=O)=O,inactive
9,C/C=C/C[C@@H](C)[C@@H](O)[C@H]1C(=O)N[C@@H](CC)C(=O)N(C)CC(=O)N(C)[C@@H]([C@@H](C)CC)C(=O)N[C@@H](C(C)C)C(=O)N(C)[C@@H](CC(C)C)C(=O)N[C@@H](C)C(=O)N[C@H](C)C(=O)N(C)[C@@H](CC(C)C)C(=O)N(C)[C@@H](CC(C)C)C(=O)N(C)[C@@H](C(C)C)C(=O)N1C,inactive
10,C[C@@H]1CN([C@@H](C)CO)C(=O)c2cc(NC(=O)Nc3cccc4ccccc34)ccc2O[C@H]1CN(C)C(=O)Nc1cccc2ccccc12,inactive
11,C[C@@H]1CN([C@@H](C)CO)C(=O)c2cccc(N(C)C)c2O[C@@H]1CN(C)S(=O)(=O)c1ccc(Cl)cc1,inactive
12,COc1ccc(NC(=O)Nc2cccc3c2O[C@@H](CN(C)Cc2ccc(-c4ccccc4)cc2)[C@@H](C)CN([C@@H](C)CO)C3=O)cc1,inactive
13,C[C@@H]1CCCCO[C@@H](CN(C)C(=O)Nc2ccc(C(F)(F)F)cc2)[C@H](C)CN([C@H](C)CO)C(=O)c2cc(NS(=O)(=O)c3ccc(Cl)cc3)ccc2O1,inactive
14,C[C@@H]1CCCCO[C@@H](CN(C)Cc2ccc(Cl)c(Cl)c2)[C@H](C)CN([C@H](C)CO)C(=O)c2cc(NC(=O)C3CCCCC3)ccc2O1,active
15,C[C@@H]1CN([C@H](C)CO)C(=O)Cc2cc(NC(=O)CCN3CCOCC3)ccc2O[C@H]1CN(C)S(=O)(=O)c1ccccc1,inactive
16,CC(C)NC(=O)[C@@H]1c2ccccc2C(=O)N(Cc2cc(C(F)(F)F)cc(C(F)(F)F)c2)[C@H]1c1ccc(CO)cc1,inactive
17,C[C@@H]1CN([C@@H](C)CO)S(=O)(=O)c2ccc(C3=CCCCC3)cc2O[C@@H]1CN(C)Cc1cncnc1,inactive
18,COc1ccc(CC[C@@H](OC(=O)[C@H]2CCCCN2C(=O)Cc2ccccc2)c2cccc(OCC(=O)O)c2)cc1OC,active
19,C[C@H](CO)N1C[C@H](C)[C@@H](CN(C)C(=O)Nc2ccc(F)cc2)Oc2c(NS(C)(=O)=O)cccc2C1=O,inactive
20,C[C@H](CO)N1C[C@H](C)[C@@H](CN(C)C(=O)Nc2ccccc2)OCCCC[C@H](C)Oc2ccc(NS(=O)(=O)c3ccc(F)cc3)cc2C1=O,inactive
21,Cc1noc(C)c1NC(=O)N(C)C[C@@H]1OCCCC[C@@H](C)Oc2ccc(NS(=O)(=O)c3ccc(F)cc3)cc2C(=O)N([C@H](C)CO)C[C@@H]1C,inactive

row,SMILES,cytotoxicity call
1,C#CC1(O)CCC2C3CCc4cc(OC)ccc4C3CCC21C (centres undefined),active
2,CCOC(=O)c1cccc([C@@H]2CC(=O)N(C(=O)OCc3ccccc3)[C@@H]2C(=O)Nc2cccc3cccnc23)c1,inactive
3,C[C@H](CO)N1C[C@H](C)[C@H](CN(C)C(=O)Nc2ccc(C(F)(F)F)cc2)Oc2ccc(NC(=O)Nc3ccc4c(c3)OCO4)cc2C1=O,inactive
4,Cn1cnc(S(=O)(=O)N2C[C@H](O)COC[C@H]3O[C@H](CC(=O)NCc4ccc(F)cc4)CC[C@@H]32)c1,inactive
5,C[C@@H]1CCCCO[C@@H](CN(C)Cc2ccc3c(c2)OCO3)[C@H](C)CN([C@H](C)CO)C(=O)c2cc(NS(=O)(=O)c3ccccc3)ccc2O1,active
6,C[C@H](CO)N1C[C@H](C)[C@@H](CN(C)C(=O)C2CCOCC2)Oc2cc(C#Cc3ccncc3)ccc2S1(=O)=O,inactive
7,COc1ccc(S(=O)(=O)Nc2cccc3c2O[C@H](CN(C)C(=O)Nc2c(C)noc2C)[C@H](C)CN([C@H](C)CO)C3=O)cc1,inactive
8,C[C@H](CO)N1C[C@H](C)[C@@H](CN(C)C(=O)Nc2ccc(C(F)(F)F)cc2)Oc2ccc(NC(=O)Nc3ccc(C(F)(F)F)cc3)cc2CC1=O,active
9,C[n+]1ccc(CCCO)cc1,inactive
10,Cc1ccc(S(=O)(=O)Nc2cccc3c2O[C@@H](CN(C)CC2CC2)[C@@H](C)CN([C@@H](C)CO)C3=O)cc1,inactive
11,C[C@H]1CN([C@@H](C)CO)C(=O)c2cccc(NC(=O)Nc3ccc(C(F)(F)F)cc3)c2O[C@@H]1CN(C)CC1CCCCC1,active
12,COc1ccc2c3c(n(c2c1)C)[C@H](CO)N(C[C@]13CCN(CC1)S(=O)(=O)c1ccccc1)C(=O)c1cccnc1,inactive
13,COc1ccc(NC(=O)Nc2ccc3c(c2)CC(=O)N([C@@H](C)CO)C[C@H](C)[C@H](CN(C)Cc2ccc(C(F)(F)F)cc2)O3)cc1,active
14,C[C@@H]1CN([C@@H](C)CO)C(=O)Cc2cc(NC(=O)Nc3ccc4c(c3)OCO4)ccc2O[C@@H]1CN(C)Cc1ccc(-c2ccccc2)cc1,inactive
15,O=C(/C=C/c1ccc(O)c(O)c1)O[C@@H]1C[C@@](O)(C(=O)O)C[C@@H](O)[C@@H]1O,active
16,C[C@@H]1CCCCO[C@H](CN(C)Cc2ccc(C(=O)O)cc2)[C@@H](C)CN([C@H](C)CO)C(=O)c2cc(NC(=O)c3ccccc3)ccc2O1,inactive
17,C[C@@H]1CN([C@@H](C)CO)C(=O)c2cc(NS(=O)(=O)c3cn(C)cn3)ccc2O[C@@H]1CN(C)C(=O)Nc1ccccc1,inactive
18,N#CCN(CC#N)C(=O)c1ccco1,inactive
19,COc1cccc(S(=O)(=O)N2C[C@H](O)COC[C@@H]3O[C@H](CC(=O)NCCCN4CCOCC4)CC[C@H]32)c1,inactive
20,C[C@@H]1CN([C@@H](C)CO)C(=O)Cc2cc(NC(=O)CCC(F)(F)F)ccc2O[C@@H]1CN(C)S(=O)(=O)c1cccs1,inactive
21,CCOc1ccc(Nc2nc3c(=O)nc[nH]c3n2[C@H]2O[C@@H](CO)[C@@H](O)[C@@H]2O)cc1,inactive

row,SMILES,cytotoxicity call
1,C[C@@H]1CN([C@H](C)CO)C(=O)c2cc(-c3ccc(F)cc3)cnc2O[C@@H]1CN(C)C(=O)Cc1ccccn1,inactive
2,C[C@H](O)C#Cc1ccc2c(c1)O[C@@H](CN(C)C(=O)C1CCCCC1)[C@H](C)CN([C@@H](C)CO)S2(=O)=O,inactive
3,CS(=O)(=O)N1CCCn2c(nnc2Cn2cccn2)C1,inactive
4,CC[C@@H](C)n1ncn(-c2ccc(N3CCN(c4ccc(OC[C@H]5CO[C@](Cn6cncn6)(c6ccc(Cl)cc6Cl)O5)cc4)CC3)cc2)c1=O,active
5,CCc1cccc(C)c1NC(C)=O,inactive
6,O=C(O)CN(CCN(CC(=O)O)CC(=O)O)CC(=O)O.[Na+].[Na+],inactive
7,COc1cccc(NC(=O)N(C)C[C@H]2Oc3ncc(C#Cc4ccncc4)cc3C(=O)N([C@H](C)CO)C[C@@H]2C)c1,inactive
8,CCOC(=O)c1nnn(-c2nonc2N)c1CN1CCSCC1,inactive
9,COc1ccc(S(=O)(=O)Nc2ccc3c(c2)CC(=O)N([C@H](C)CO)C[C@H](C)[C@@H](CN(C)Cc2ccc(-c4ccccc4)cc2)O3)cc1,inactive
10,O=C(C[C@@H]1C=C[C@H](NS(=O)(=O)c2ccccc2F)[C@@H](CO)O1)NCCCN1CCOCC1,inactive
11,CC[C@H]1OC(=O)[C@H](C)[C@@H](O[C@H]2C[C@@](C)(OC)[C@@H](O)[C@H](C)O2)[C@H](C)[C@@H](O[C@@H]2O[C@H](C)C[C@H](N(C)C)[C@H]2O)[C@](C)(OC)C[C@@H](C)C(=O)[C@H](C)[C@@H](O)[C@]1(C)O,inactive
12,COc1ccc(S(=O)(=O)N(C)C[C@@H]2Oc3ccc(NC(=O)Cc4ccccc4)cc3CC(=O)N([C@@H](C)CO)C[C@H]2C)cc1,inactive
13,Cc1ccc(S(=O)(=O)N(C)C[C@H]2Oc3cc(C#Cc4ccncc4)ccc3S(=O)(=O)N([C@@H](C)CO)C[C@@H]2C)cc1,active
14,C[C@H]1CN([C@@H](C)CO)C(=O)Cc2cc(NS(=O)(=O)c3cn(C)cn3)ccc2O[C@H]1CN(C)S(=O)(=O)c1ccc(F)cc1,inactive
15,C[C@@H]1CCCCO[C@H](CN(C)C(=O)c2ccccc2)[C@@H](C)CN([C@H](C)CO)C(=O)c2cc(NC(=O)c3ccccc3)ccc2O1,inactive
16,C[C@H]1CN([C@@H](C)CO)S(=O)(=O)c2ccc(-c3cccnc3)cc2O[C@@H]1CN(C)C(=O)NC1CCCCC1,inactive
17,C[C@@H]1CCCCO[C@@H](CN(C)Cc2ccc(C(=O)Nc3ccccc3N)cc2)[C@@H](C)CN([C@H](C)CO)C(=O)c2cc(NC(=O)Cc3ccccc3)ccc2O1,inactive
18,C[C@H]1CN([C@@H](C)CO)C(=O)c2cccc(NS(=O)(=O)c3ccc(F)cc3)c2O[C@@H]1CN(C)Cc1ccc(Oc2ccccc2)cc1,inactive
19,COc1ccc(NC(=O)Nc2cccc3c2O[C@@H](CN(C)C(=O)Nc2cccc4ccccc24)[C@H](C)CN([C@H](C)CO)C3=O)cc1,inactive
